Experimental data from PubChem BioAssay AID588382 (National Center for Advancing Translational Sciences (NCATS), 2011).
Screen size: about 1,300 compounds; about 150 (12%) were called active. A call without a number means that no potency is given here. About 30% were inconclusive and are not listed. The sample holds actives, similar compounds and a random draw of the others, so the mix is not that of the screen. The call rests on the fitted dose curve; in most records, active means well fitted cell-killing curve with a large enough effect; inconclusive means small, poorly fitted or top-dose-only effect, or effect the other way; inactive means flat fitted curve, though single readings scatter.
Potency means the concentration at half of the fitted maximal effect.

Assay: qHTS of small molecules that selectively kill Giardia lamblia: Hit Validation in HepG2 cytotox;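 further: compound exposure lasted overnight at 37 deg C; nearly all actives have a fitted effect of over 55% in size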
Details: cell viability; Potency: HepG2 cytotoxicity; series mostly up to 38.3 µM
In short: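 Counterscreen cytotoxicity: ATPLite luminescence (15 min, room temperature) measured in HepG2 cells exposed overnight at 37 deg C to pin-transferred compound (23 nL) after overnight pre-incubation.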
In the case of `OCCOCCNc1ncnc2c1c(-c1ccccc1)cn2-c1ccccc1`, the Potency is reported as “inactive”.
In the case of `Cc1nonc1OCCn1c([N+](=O)[O-])cnc1C`, the Potency is reported as “inactive”.
With `O=C(Cc1ccc([N+](=O)[O-])cc1)N/N=C/c1ccc([N+](=O)[O-])o1` the Potency was 5.21 µM (active).
In the case of `COc1cc(/C=C2\SC(=O)N(c3ccc(Cl)cc3)C2=O)cc([N+](=O)[O-])c1O`, the Potency is reported as “inactive”.
With `Cc1cc(-c2ccc(C)c(S(=O)(=O)N3CCN(c4ccc([N+](=O)[O-])cc4)CC3)c2)on1` the Potency was “inactive”.
For `CC1C/C(=C/c2ccncc2)C(=O)/C(=C/c2ccncc2)C1` (configuration not stated), the Potency was 2.07 µM (active).
In the case of `O=C(Nc1ccc(S(=O)(=O)N2CCCC2)cc1)c1ccc([N+](=O)[O-])o1`, the Potency is reported as 2.93 µM (active).
For `O=c1[nH]c(=O)c2cc([N+](=O)[O-])cc([N+](=O)[O-])c2[nH]1`, the Potency was “inactive”.
For `Cc1ncc([N+](=O)[O-])n1CCOC(=O)Nc1ccc(Cl)c(Cl)c1`, the Potency was “inactive”.
For `CCCSc1ccc2nc(NC(=O)OC)[nH]c2c1`, the Potency was “inactive”.
For `O=[N+]([O-])c1cc(C(F)(F)F)ccc1Oc1cccnc1[N+](=O)[O-]`, the Potency was “inactive”.
With `CCOc1cc(C=O)ccc1OCCn1c([N+](=O)[O-])cnc1C` the Potency was “inactive”.
In the case of `CC(Oc1cccnc1[N+](=O)[O-])C(=O)Nc1ccc(F)cc1` (configuration not stated), the Potency is reported as “inactive”.
For `Cc1ncc([N+](=O)[O-])n1CCN1C(=O)c2ccccc2C1=O`, the Potency was “inactive”.
For `CCOC(=O)N1C(C)CN(/[N+]([O-])=N/Oc2ccc([N+](=O)[O-])cc2[N+](=O)[O-])CC1C` (configuration not stated), the Potency was “inactive”.
With `NCCCn1c(C(=O)c2cc(Cl)c(N)c(Cl)c2)c2ccccc2[n+]1[O-]` the Potency was “inactive”.
With `CCOC(=O)c1nc(C(=O)NCc2ccc(C)cc2)nc2ccccc12` the Potency was “inactive”.
For `O=C(NNC(=O)c1ccc([N+](=O)[O-])o1)c1ccccc1`, the Potency was “inactive”.
With `O=C1c2ccccc2C(=O)c2c1ccc1c(=O)n(C3CCCCC3)[nH]c21` the Potency was “inactive”.
For `Cn1c([N+](=O)[O-])cnc1N1CCN(c2nncs2)C1=O`, the Potency was “inactive”.
With `CCOC(=O)Cc1csc(NC(=S)NC(=O)c2ccc(C)cc2)n1` the Potency was 2.93 µM (active).
For `O=C1N=C(N2CCCCC2)S/C1=C\c1ccc(Br)cc1`, the Potency was “inactive”.
For `Cc1cc(C(=O)COc2cccnc2[N+](=O)[O-])c(C)n1Cc1cccs1`, the Potency was “inactive”.
For `CCCc1ccc(-c2cc(C(=O)N/N=C/c3ccc([N+](=O)[O-])o3)c3ccccc3n2)cc1`, the Potency was 3.29 µM (active).
For `O=C(NCc1ccco1)NC(=O)c1csc([N+](=O)[O-])c1`, the Potency was “inactive”.
With `Cc1ccc([C@H]2C(C(=O)O)=CC[C@@H](c3ccc(C)cc3)N2S(=O)(=O)c2ccc(C)cc2)cc1` the Potency was “inactive”.
With `CC(=O)N1CCc2c(sc(NC(=O)c3ccc([N+](=O)[O-])o3)c2C#N)C1` the Potency was 3.29 µM (active).
With `O=C(Nc1ccc2[nH]ccc2c1)c1ccccc1` the Potency was 4.14 µM (active).
With `O=C(COc1cccnc1[N+](=O)[O-])c1c[nH]c2ccccc12` the Potency was “inactive”.
In the case of `COC(=O)c1ccccc1NC(=O)N1c2ccccc2Sc2ccccc21`, the Potency is reported as “inactive”.
In the case of `CC(Oc1ccccc1)C(=O)Nc1nnc(S(=O)(=O)N2CCCCCC2)s1` (configuration not stated), the Potency is reported as “inactive”.
For `O=[N+]([O-])c1ccc(COn2nnc3ccccc32)cc1`, the Potency was “inactive”.
With `CCc1cccc(N=c2c([N+](=O)[O-])nn(-c3ccc(Cl)cc3)n2O)c1` the Potency was “inactive”.
For `CCOC(=O)Cn1c(=NC(=O)c2ccc([N+](=O)[O-])s2)sc2ccccc21`, the Potency was “inactive”.
For `O=[N+]([O-])c1ccc(/C=N/Nc2nc(N3CCCCC3)nc(N3CCCCC3)n2)o1`, the Potency was “inactive”.
For `O=C(Nc1cccc2ccccc12)C12CC3CC(C1)CC(n1cnc([N+](=O)[O-])n1)(C3)C2`, the Potency was “inactive”.
With `COc1ccc(-c2cn3cc([N+](=O)[O-])ccc3n2)cc1OC` the Potency was “inactive”.
In the case of `O=C(CSc1cccc[n+]1[O-])Nc1cc2c(cc1Cl)C(=O)c1ccccc1C2=O`, the Potency is reported as “inactive”.
For `COc1cc(/C=C2\COC/C(=C\c3cc(OC)c(OC)c(OC)c3)C2=O)cc(OC)c1OC`, the Potency was 2.33 µM (active).
For `Cc1oc2cc([N+](=O)[O-])c(O)c([N+](=O)[O-])c2c1C(=O)c1ccc(Cl)cc1`, the Potency was “inactive”.
With `CCC1CCCCN1C(=O)c1ccc([N+](=O)[O-])o1` (configuration not stated) the Potency was “inactive”.
With `Cc1cc(C)n(S(=O)(=O)c2ccccc2[N+](=O)[O-])n1` the Potency was “inactive”.
With `O=C(Nc1ccc(F)cc1)C1CCN(C(=O)c2ccc([N+](=O)[O-])cc2)CC1` the Potency was “inactive”.
In the case of `O=C(COc1cccnc1[N+](=O)[O-])NCc1ccco1`, the Potency is reported as “inactive”.
For `CC(C)(C)C1C/C(=C/c2ccccn2)C(=O)/C(=C/c2ccccn2)C1` (configuration not stated), the Potency was 0.585 µM (active).
In the case of `O=C(CNc1cccc([N+](=O)[O-])c1)N/N=C/c1ccc([N+](=O)[O-])o1`, the Potency is reported as “inactive”.
For `CCS(=O)(=O)CCn1c([N+](=O)[O-])cnc1C`, the Potency was “inactive”.
For `COc1ccc(C(=O)N(Cc2ccccc2)c2cccc(C)c2)cc1`, the Potency was “inactive”.
With `Cc1cc(C)cc(N=c2c([N+](=O)[O-])nn(-c3ccc(Cl)cc3)n2O)c1` the Potency was “inactive”.
For `CN1C(=O)/C(=C/c2ccc(O)c([N+](=O)[O-])c2)N(C)C1=S`, the Potency was “inactive”.
In the case of `CC(=O)Nc1ccc(NC(=O)c2c([N+](=O)[O-])cnn2C)cc1`, the Potency is reported as “inactive”.
For `Cc1ccc(-n2c(C)cc(C(=O)COc3cccnc3[N+](=O)[O-])c2C)cc1`, the Potency was “inactive”.
For `Cc1ccc(N/C(C(Cl)=C(Cl)Cl)=C(/Cl)[N+](=O)[O-])c(C)c1`, the Potency was “inactive”.
With `O=[N+]([O-])c1cccc2nc3ccccc3c(NCCCn3ccnc3[N+](=O)[O-])c12` the Potency was 0.0736 µM (active).
For `O=C(COc1cccnc1[N+](=O)[O-])NCc1ccc(F)cc1`, the Potency was “inactive”.
With `Cc1nnc(SCc2ccc([N+](=O)[O-])cc2)[nH]c1=O` the Potency was “inactive”.
For `CC(=O)NC(Cc1cccc(C)c1)C(=O)NC1CCN(c2ncccc2[N+](=O)[O-])CC1` (configuration not stated), the Potency was “inactive”.
In the case of `CCOc1ccc(-c2c(C(=O)N/N=C/c3ccc(C)s3)nnn2-c2nonc2N)cc1`, the Potency is reported as “inactive”.
For `COc1ccc(CC(=O)Nc2ncc([N+](=O)[O-])s2)cc1OC`, the Potency was “inactive”.
With `Cc1ccc2nc(NC(=O)C3CCCN(S(=O)(=O)c4cnc[nH]4)C3)sc2c1` (configuration not stated) the Potency was “inactive”.
For `CC1(C)CC(N=c2cc(-c3ccccc3)oc3ccc(Cl)cc23)CC(C)(C)N1`, the Potency was 8.26 µM (active).
In the case of `C=CCNC(=O)c1ccccc1NC(=O)COc1ccccc1`, the Potency is reported as “inactive”.
